Bioassay records deposited in PubChem BioAssay by Broad Institute.
Only a selection was taken, and hits are over-represented in it overall.
IDE exosite FP = insulin-degrading enzyme (human) exo-site inhibition; purified IDE, FL-6b probe fluorescence polarization; hits give low values; 6.3% of 17,000 active; z-score at 20 µM;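 active = z-score of -3 or lower, meaning strong loss of probe binding signal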;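 note: His-tagged human IDE residues 42-1019 made in E. coli with 30 nM FL-6b probe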
The depositor's hits bear a star; ! = not active in a repeat.

SMILES	IDE exosite FP
COc1ccccc1-c1ccc(C2[C@@H]3CN(Cc4cccc(F)c4)C[C@H]2N3)cc1 (stereo not given in full)	-3.17*
COc1cccc(CN2C[C@@H]3N[C@H](C2)C3c2ccc(-c3ccncc3)cc2)c1 (stereo not given in full)	1.78
OC[C@@H]1[C@@H](c2ccc(C#CC3(O)CCCC3)cc2)[C@@H]2CN(Cc3ccncc3)CCCCN12	2.16
O=S(=O)(c1ccccc1F)N1CCCCN2[C@H](CO)[C@@H](c3ccc(-c4cccnc4)cc3)[C@@H]2C1	-7.75*
COCC#Cc1ccc([C@@H]2[C@@H](CO)N3CCCCN(Cc4ccncc4)C[C@H]23)cc1	2.63
O=C(c1cccc(F)c1)N1CCCCN2[C@@H](CO)[C@H](c3ccc(/C=C/c4ccccc4)cc3)[C@@H]2C1	0.0221
O=C1CN(S(=O)(=O)Cc2ccccc2)C[C@@H]2[C@H](c3ccc(C#Cc4ccc(F)cc4)cc3)[C@@H](CO)N12	0.0515
COc1cccc(-c2ccc([C@@H]3[C@H]4CNCC(=O)N4[C@H]3CO)cc2)c1	-2.3
COc1ccc(NC(=O)N2CC(=O)N3[C@H](CO)[C@H](c4ccc(-c5ccccc5)cc4)[C@@H]3C2)cc1	2.76
Cc1cccc(-c2ccc([C@@H]3[C@H](CO)N4CCCCN(C(=O)NC(C)C)C[C@@H]34)cc2)c1	-11.1*
Cc1cccc(-c2ccc([C@@H]3[C@@H](CO)N4CCCCN(S(=O)(=O)c5ccccc5F)C[C@H]34)cc2)c1	0.502
CN1C(=O)c2cc(NC(=O)Cc3cccs3)ccc2OC[C@@H]2O[C@H](CC(=O)NCCCN3CCOCC3)CC[C@H]21	0.0604
CC(C)CC#Cc1ccc([C@@H]2[C@H]3CN(C(=O)Cc4ccccc4)CC(=O)N3[C@H]2CO)cc1	3.02
COc1cccc(C#Cc2ccc([C@@H]3[C@@H](C#N)N(C(=O)C4CCCCC4)[C@H]3CO)cc2)c1	2.35
Cc1ccc(-c2ccc([C@@H]3[C@@H](CO)N4C(=O)CN(C(=O)c5ccccc5)C[C@H]34)cc2)cc1	0.829
O=C(C1CCCCC1)N1CC(=O)N2[C@H](C1)[C@H](c1ccc(C#Cc3cccc(F)c3)cc1)[C@@H]2CO	2.12
COCC(=O)N1CC2(C1)CN(Cc1cccc(F)c1)[C@@H](CO)c1c2c2ccc(OC)cc2n1C	-0.117
CS(=O)(=O)N1CCCCN2[C@H](CO)[C@H](c3ccc(C#Cc4ccccn4)cc3)[C@@H]2C1	1.31
COc1ccc(CN2[C@H](CO)[C@H]3c4ccccc4N(C(=O)NC(C)C)C[C@H]32)cc1	1.87
O=C(C1CC1)N1CC(=O)N2[C@H](CO)[C@H](c3ccc(C#CC4CCCC4)cc3)[C@H]2C1	1.67
COc1ccc(-c2ccc([C@@H]3[C@@H](C#N)N[C@@H]3CO)cc2)cc1	3.45
O=C(C1CCOCC1)N1CC(=O)N2[C@H](CO)[C@@H](c3ccc(-c4ccccc4F)cc3)[C@@H]2C1	-4.83*
COc1cccc(CN2C[C@@H]3N[C@H](C2)C3c2ccc(-c3ccccc3C)cc2)c1 (stereo not given in full)	-3.97*!
Cc1ccc(-c2ccc([C@H]3[C@H](CO)N4C(=O)CN(C(=O)Nc5cccc(F)c5)C[C@@H]34)cc2)cc1	2.37
Cc1cccc(S(=O)(=O)N2C[C@@H]3[C@H](c4ccccc42)[C@H](CO)N3CC2CCCC2)c1	2.45
SMILES	IDE exosite FP
COc1cccc(NC(=O)N2CC(=O)N3[C@H](C2)[C@H](c2ccc(C4=CCCC4)cc2)[C@@H]3CO)c1	3.46
O=C(C[C@@H]1CC[C@H]2[C@@H](COC[C@H](O)CN2C(=O)c2cnccn2)O1)N1CCN(c2ccccc2)CC1	-0.593
O=C(NC1CCCC1)N1CC(=O)N2[C@H](C1)[C@@H](c1ccc(-c3ccc(F)cc3)cc1)[C@@H]2CO	1.21
COc1ccccc1NC(=O)N1CC(=O)N2[C@H](CO)[C@@H](c3ccc(C#CC(C)C)cc3)[C@H]2C1	-2.12
COc1cccc(C#Cc2ccc([C@@H]3[C@@H](CO)N4C(=O)CN(C(=O)Cc5ccccc5)C[C@H]34)cc2)c1	2.23
COc1cccc(-c2ccc([C@@H]3[C@@H](CO)N4C(=O)CNC[C@H]34)cc2)c1	-1.16
CCC(=O)N1CC(=O)N2[C@@H](CO)[C@H](c3ccc(-c4ccc(C(=O)N(C)C)cc4)cc3)[C@@H]2C1	-0.865
CCCC#Cc1ccc([C@@H]2[C@H](CO)N3C(=O)CN(C(=O)Nc4ccccc4)C[C@@H]23)cc1	1.1
C/C=C/c1ccc([C@H]2[C@H](CO)N3C(=O)CN(C(=O)Nc4ccc(F)cc4)C[C@@H]23)cc1	-0.174
O=C(c1cnccn1)N1CC(=O)N2[C@H](C1)[C@@H](c1ccc(-c3cccc(F)c3)cc1)[C@@H]2CO	-3.97*
Cc1ccccc1S(=O)(=O)N1CCCCN2[C@H](CO)[C@@H](c3ccc(-c4cccnc4)cc3)[C@H]2C1	-0.0492
OC[C@@H]1[C@@H](c2ccc(-c3ccccc3)cc2)[C@@H]2CN(CCC(F)(F)F)CCCCN12	0.766
C/C=C/c1ccccc1[C@H]1[C@@H](C#N)N(C(=O)c2cccnc2)[C@@H]1CO	0.976
COc1cccc(CN2C[C@@H]3N[C@H](C2)C3c2ccc(-c3cccc(C#N)c3)cc2)c1 (stereo not given in full)	0.368
C/C=C/c1ccc([C@@H]2[C@H](CO)N[C@H]2CN(CC)C(=O)CN2CCOCC2)cc1	1.42
O=C(O)C[C@@H]1C=C[C@H](NC(=O)Nc2cc(F)ccc2F)[C@@H](CO)O1	0.392
Cc1ccccc1-c1ccc([C@@H]2[C@H](CO)N3CCCCN(C(=O)Nc4ccccc4)C[C@@H]23)cc1	-5.05*
COc1cccc(-c2ccc([C@@H]3[C@H](CO)N4C(=O)CN(C(=O)C5CCC5)C[C@@H]34)cc2)c1	-10.5*
CCCC#Cc1ccc([C@@H]2[C@@H](CO)N3CCCCN(CC4CCOCC4)C[C@@H]23)cc1	-1.16
COc1cc(CN2[C@@H]3CNC[C@H]2C3c2ccc(/C=C/c3ccccc3)cc2)cc(OC)c1 (stereo not given in full)	-5.51*!
O=C(c1ccc(F)cc1)N1CC(=O)N2[C@@H](CO)[C@H](c3ccc(-c4ccccc4F)cc3)[C@@H]2C1	2.06
OC[C@@H]1[C@H](c2ccc(/C=C/c3ccccc3)cc2)[C@H]2CN(Cc3cncnc3)CCCCN12	-4.4*
CO[C@@H]1CC[C@@H]2CCN(C)C(=O)CCCN(C)C(=O)c3cc(C#N)ccc3OC[C@@H]1O2	-0.322
O=C(c1ccccc1F)N1CC(=O)N2[C@@H](CO)[C@H](c3ccc(-c4ccccc4)cc3)[C@@H]2C1	-1.2
CC(C)NC[C@@H]1[C@@H](c2ccc(C3=CCCCC3)cc2)[C@H](CO)N1C(=O)NC(C)C	3.86
SMILES	IDE exosite FP
COCC(=O)N1[C@@H](C#N)[C@H](c2ccc(C#Cc3ccccc3F)cc2)[C@@H]1CO	-4.31*
CC(C)C#Cc1ccc([C@H]2[C@H](CO)N3CCCCN(C(=O)Nc4ccccc4)C[C@@H]23)cc1	3.85
O=C(Nc1ccc2c(c1)OCO2)N1[C@@H]2CNC[C@H]1C2c1ccc(/C=C/c2ccccc2)cc1 (stereo not given in full)	-1.49
COc1cccc(CN2C[C@@H]3N[C@H](C2)C3c2ccc(-c3ccccc3OC)cc2)c1 (stereo not given in full)	-8.57*!
COCC(=O)N1CC(=O)N2[C@H](CO)[C@@H](c3ccc(C#Cc4cccc(OC)c4)cc3)[C@H]2C1	-1.18
CC(C)CC#Cc1ccc([C@H]2[C@H](CO)N3C(=O)CN(C(=O)c4ccc5c(c4)OCO5)C[C@@H]23)cc1	1.12
